# Compound activity from PubChem BioAssay.
# CASP6 VEID inh = human caspase-6 inhibitors, primary screen, biochemical, VEID-R110 fluorescence, single point, set 2. P55212. purified caspase-6, Z-VEID-R110 cleavage fluorescence. inhibition, % at 12.5 µM. 350,000 tested, 0.53% active. AID 686996, 2013;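 active = mean inhibition across replicates at least about 35%, with every replicate also reaching that limit, limit read from the data; inconclusive = only one of the two criteria met; inactive = neither criterion met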;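 also: 0% = median of neutral control wells and 100% = no fluorescence left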
# RAD52 anneal inh = RAD52 DNA annealing inhibitors, primary screen, biochemical, FRET, single point, set 2; DNA repair protein RAD52 homolog (Homo sapiens), P43351; recombinant RAD52 DNA annealing, FRET fluorescence; inhibition, % at 18.7 µM; 360,000 tested, 0.46% active; AID 651710, 2012;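 active = every replicate showing at least 50% inhibition; inconclusive = mean inhibition at least 50% but not in every replicate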
# Target sequence (P43351 whole entry, looked up): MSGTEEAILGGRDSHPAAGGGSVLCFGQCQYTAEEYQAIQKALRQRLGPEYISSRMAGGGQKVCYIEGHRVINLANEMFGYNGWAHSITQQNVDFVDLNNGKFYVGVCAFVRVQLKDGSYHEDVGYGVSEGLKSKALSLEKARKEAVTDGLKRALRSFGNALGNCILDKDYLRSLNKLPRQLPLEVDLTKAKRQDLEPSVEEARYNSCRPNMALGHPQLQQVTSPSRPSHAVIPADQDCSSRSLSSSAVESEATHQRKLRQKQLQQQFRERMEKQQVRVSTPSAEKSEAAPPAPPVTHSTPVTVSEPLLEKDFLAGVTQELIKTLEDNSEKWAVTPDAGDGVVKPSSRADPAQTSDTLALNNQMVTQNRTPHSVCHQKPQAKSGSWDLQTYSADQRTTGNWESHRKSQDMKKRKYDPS
# Ecoli rRNA inh = reduced GFP signal of wild-type E. coli, primary screen, bacterial rRNA inhibitor project, GFP/RFP fluorescence, OD600, single point | AID 720706, 2013 | E. coli WT GFP vs humanized-ribosome RFP mutants, 24 h; hits give low values; DMSO median 0, no signal -100 | GFP signal change (wild-type ribosome), % (concentration not given with the values) | 350,000 tested, 1.6% active;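 active = significant combined selectivity score with lowered wild-type GFP, culture density cut under 30%, mutant RFP and density less affected; inactive = any of these conditions unmet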
# NSD2 HMT inh = NSD2 histone methyltransferase inhibitors, primary screen, biochemical, AlphaScreen, single concentration, set 2 | inhibition, % at 12.5 µM | NSD2 peptide methylation, 120 min | 310,000 tested, 0.54% active; in the data active = inhibition above about 50%
# AF4-AF9 inh = inhibitors of AF4 peptide binding to AF9, primary screen, biochemical, AlphaScreen, biotin-AF4 peptide, FLAG-AF9, single point; Protein AF-9 (Homo sapiens), P42568; inhibition, % at 10 µM; 350,000 tested, 0.47% active; AID 651704, 2012;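 active = every replicate reaching a set inhibition limit, whatever the replicate mean, cut at about 25% in these data; inconclusive = mean inhibition reaches that limit but some replicates miss it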;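 also: 0% = plate neutral control median and 100% = total signal loss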
# AID977621 = growth inhibition of wild-type GFP E. coli, dose response, H69 mutant RFP, cherry-pick; shares compounds with Ecoli rRNA inh; E. coli wild-type GFP strain growth, fluorescence, 24 h; activity change, negative = inhibition at 50 µM; 1,900 tested, under 10 active; AID 977621, 2014;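 active = Wild-type ribosome reporter drop at least double the humanized mutant ribosome reporter drop, growth loss under a set limit; inconclusive = no clear call, values can overlap the other calls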;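 also: wild-type GFP and H69 mutant RFP strains grown together 50/50 in each well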
# AID977628 = E. coli growth inhibition, wild-type GFP versus h24 humanized RFP strain, dose response, h24 mutant RFP vs wild-type GFP, cherry-pick; shares compounds with Ecoli rRNA inh; E. coli WT GFP strain growth, fluorescence, 24 h; activity change, negative = inhibition at 50 µM; 1,900 tested, under 10 active;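 active = compound lowering the normal-ribosome reporter at least twice as much as the humanized-ribosome reporter, growth loss under a set limit; inconclusive = no clear call, values can overlap the other calls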;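 also: wild-type GFP and h24 humanized RFP strains co-cultured 1 to 1 per well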
# The depositor's hits bear a star; ? = inconclusive; / = no result given. Hits are enriched below; roughly 2.5% of the tested compounds scored in any of these assays.
SMILES,CASP6 VEID inh,RAD52 anneal inh,Ecoli rRNA inh,NSD2 HMT inh,AF4-AF9 inh,AID977621,AID977628
c1ccc2c(c1)Nc1cc3ccccc3cc1S2,0.9,-14.2,-21.0*,3.1,1.4,-5.29,-7.62
Cc1cc(-c2nnc(SCC(=O)Nc3nc(-c4ccccc4)cs3)o2)no1,2.8,-15.7,-0.2,-1.6,-2.6,/,/
CCC(=O)N1CCC2(CC1)CN(Cc1nccs1)[C@@H](CO)c1c2c2ccc(OC)cc2n1C,/,-52.5,0.9,/,0.3,/,/
CN(C)S(=O)(=O)c1cccc(C(=O)Nc2ccc(C(=O)Nc3cccc(S(N)(=O)=O)c3)cc2)c1,1.2,-94.6,-24.4*,2.1,1.5,/,-7.99
COc1ccc(C(=O)Nc2cccc3ccccc23)cc1,-2.6,-5.9,-18.7*,-2.4,2.2,-11.4,-12.5
COc1ccc(S(=O)(=O)Nc2ccc3c(c2)CC(=O)N([C@H](C)CO)C[C@H](C)[C@@H](CN(C)S(=O)(=O)c2ccc(F)cc2)O3)cc1,/,/,-9.0,/,/,/,/
Cc1ccc(C2NC(c3ccc(C)cc3)C(C)C(=O)C2C)cc1 (centres undefined),0.6,-7.6,-27.4*,-1.7,/,-10.8,-5.21
CCCNC(=O)N1C[C@@H](C)[C@@H](OC)CN(C)C(=O)c2cc(NC(=O)C3CCC3)ccc2OC[C@H]1C,/,/,1.6,/,/,/,/
CNC[C@H]1Oc2c(NS(C)(=O)=O)cccc2C(=O)N(C)C[C@@H]1C,/,/,2.2,/,/,/,/
C[C@H]1CN([C@@H](C)CO)C(=O)c2ccccc2-c2ccccc2CO[C@H]1CN(C)C(=O)Nc1ccc2c(c1)OCO2,2.4,-8.2,-0.3,/,-4.7,/,/
COc1cccc(-c2cn(CC[C@@H]3CC[C@H](NC(=O)CN(C)C)[C@H](CO)O3)nn2)c1,-2.6,-12.4,3.2,/,-2.1,/,/
C[C@H](CO)N1C[C@H](C)[C@H](CN(C)C(=O)Nc2cccc3ccccc23)Oc2ccc(NS(=O)(=O)c3cn(C)cn3)cc2CC1=O,-0.3,-0.8,-1.2,/,-1.8,/,/
C[C@@H]1CN([C@H](C)CO)S(=O)(=O)c2ccc(C#Cc3ccncc3)cc2O[C@H]1CN(C)C,-1.0,16.5,-2.5,/,-5.5,/,/
O=C(NCCN1CCCCC1)c1ccc(Oc2cc(Cl)cc(Cl)c2)o1,-5.1,0.3,/,-0.2,7.8,/,/
COc1ccc(OC)c(NC(=O)c2c3c(nc4ccccc24)CCC3)c1,3.1,-21.8,-21.7*,0.0,0.5,/,?
COC(=O)CC#C[C@H](C)[C@@H](NS(=O)(=O)c1ccc([N+](=O)[O-])cc1)C(C)(C)C,2.4,-8.7,-13.5*,/,2.5,?,?
O=C(O)C[C@@H]1C[C@@H]2c3cc(NC(=O)C4CCC4)ccc3O[C@@H]2[C@@H](CO)O1,-0.6,10.6,-0.7,/,1.0,/,/
Cn1cc([N+](=O)[O-])c(C(=O)Nc2ccc(-c3nc4ccccc4[nH]3)cc2)n1,-0.4,12.6,-25.9*,0.7,-5.9,-28.9,?
O=C(/C=C/c1ccco1)N(Cc1cccc(Cl)c1)C1CCS(=O)(=O)C1 (centres undefined),4.0,-22.7,1.8,0.9,/,/,/
CCN1CCN(Cc2ccc(NC(=O)c3ccc(C)c(NC(=O)c4ccc5n[nH]nc5c4)c3)cc2C(F)(F)F)CC1,-0.6,-10.7,0.1,/,0.7,/,/
CCOc1ccc2nc(SCC(=O)Nc3nonc3C)[nH]c2c1,6.1,-25.4,-20.4*,-2.4,-0.3,-15.4,-9.98
COc1ccc2c3c(n(C)c2c1)[C@@H](CO)N(C(=O)c1cccnc1)CC31CCN(C)CC1,0.8,5.7,5.2,/,6.9,/,/
CC(=O)CN1C(=O)NC2(CCCc3ccccc32)C1=O (centres undefined),4.5,-15.4,10.1,-9.8,2.0,/,/
O=C(O)c1ccc(CN2C(=O)c3cccc4c([N+](=O)[O-])ccc(c34)C2=O)cc1,2.4,-165.0,40.8,/,/,/,/
